{
  "source": "ChEMBL document CHEMBL4513216",
  "about": "“Probing the Open Global Health Chemical Diversity Library for Multistage-Active Starting Points for Next-Generation Antimalarials” (ACS Infect Dis, 2020)",
  "note": "About 2,100 (3.2%) of roughly 65,000 compounds showed an effect of 50% or more. The median lay at about -52%. The full list was thinned out, with strong results kept by preference.",
  "data": [
    {"test_system": "Plasmodium falciparum", "test": "Screen against P. falciparum Asexual Blood Stage (ABS), at 5uM", "assay_type": "functional, Dd2", "conditions": "tested at 5 uM", "units": {"INHIBITION": "%"}, "values": [
      {"compound": "CCC(CO)N(Cc1cccc(O)c1)Cc1ccccc1C", "note": "(stereo not given)", "INHIBITION": 75.2},
      {"compound": "CN(C(=O)c1ccon1)[C@@H]1CCC[C@@H](Oc2ccccc2)[C@@H]1O", "INHIBITION": 79.8},
      {"compound": "Cn1cc(CN2CCN3C[C@H](Oc4cccnc4)C[C@H]3C2)cn1", "INHIBITION": -50.7},
      {"compound": "CN1CCN(Cc2ccccc2Oc2nccc3occc23)CC1", "INHIBITION": 77.4},
      {"compound": "O=C1N(Cc2ccc(Cl)cc2)CCC12CCCNC2", "note": "(stereo not given)", "INHIBITION": 85.4},
      {"compound": "CCN(CCc1ccccc1)Cn1nc(C)c2c(C)onc2c1=O", "INHIBITION": -13.3},
      {"compound": "CN(Cc1cncnc1)[C@H]1CN(Cc2ccco2)[C@@H]2CCCO[C@@H]21", "INHIBITION": -96.6},
      {"compound": "COC(=O)N1CCC(Nc2ccc(C#N)c(Cl)c2)C1", "note": "(stereo not given)", "INHIBITION": 22.4},
      {"compound": "CN(C)CCOCc1cncc2c1CCN(C1CCOC1)C2", "note": "(stereo not given)", "INHIBITION": -63.4},
      {"compound": "c1ccc(CN2CCCC3(CCN(CC4CCCO4)CC3)C2)nc1", "note": "(stereo not given)", "INHIBITION": 15.1},
      {"compound": "Cn1cc(CN2CCC3(CCCN3Cc3cccnc3)CC2)cn1", "INHIBITION": -18.8},
      {"compound": "O=C1CSC(c2ccncc2)c2c(n(C3CCOCC3)[nH]c2=O)N1", "note": "(stereo not given)", "INHIBITION": -84.2},
      {"compound": "CC(C)=CCN1CCC2(CC1)c1ccccc1[C@@H](N1CCSCC1)[C@@H]2O", "INHIBITION": 78.5},
      {"compound": "CCCOc1cc(Cl)c(CN2CCNC(C(=O)NC3CC3)C2)cc1OC", "note": "(stereo not given)", "INHIBITION": 75.4},
      {"compound": "CCC(NCc1ccccc1Cl)c1ccccc1OCC(=O)NC", "note": "(stereo not given)", "INHIBITION": 74.7},
      {"compound": "CCC(O)CN1CCN(C(=O)Cc2cc(C)ccc2OC)CC1", "note": "(stereo not given)", "INHIBITION": -68.2},
      {"compound": "Cc1cccc(CN2CC[C@@H]3[C@@H]2CCN3C(=O)c2ccno2)n1", "INHIBITION": -100},
      {"compound": "COc1ncccc1CN1C[C@@H]2COC[C@]2(COCC2CC2)C1", "INHIBITION": 33.8},
      {"compound": "CC(Cc1c(F)cccc1F)NC(=O)Nc1cnn(CC(N)=O)c1", "note": "(stereo not given)", "INHIBITION": -77.1},
      {"compound": "CCOc1ccccc1CNCC1CCN(CC(C)O)CC1", "note": "(stereo not given)", "INHIBITION": 75.9},
      {"compound": "Cc1nccn1CCN(C)c1nc(-c2ccc(Cl)cc2)nc2c1CNC2", "INHIBITION": 70.5},
      {"compound": "CC(Cn1cncn1)NCc1ccc2nonc2c1", "note": "(stereo not given)", "INHIBITION": -92.4},
      {"compound": "CN1CCN(C(=O)c2cn(Cc3ccccc3)c3ncccc23)CC1", "INHIBITION": -70.4},
      {"compound": "Cc1ccc(N2CCO[C@H]3CN(Cc4ccoc4)C[C@H]32)nn1", "INHIBITION": -106},
      {"compound": "COCCN1CCO[C@H]2CN(Cc3cccc(C)n3)C[C@H]21", "INHIBITION": -18.3},
      {"compound": "Cc1nc(CN2CCC23CCN(C(=O)c2ccncc2)CC3)cs1", "INHIBITION": 2.76},
      {"compound": "c1ccc(N2CCC3(COCCN(Cc4cccs4)C3)C2)nc1", "note": "(stereo not given)", "INHIBITION": 37.5},
      {"compound": "CN(C)CCN1CCO[C@H]2CN(Cc3ccccn3)C[C@H]21", "INHIBITION": 11.1},
      {"compound": "Cn1cc(CN2CCCC(CCc3c(F)cccc3F)C2)cn1", "note": "(stereo not given)", "INHIBITION": 79.3},
      {"compound": "CC(C)(C)CC(=O)N1C[C@@H]2C[C@@H]1CN2", "INHIBITION": 30},
      {"compound": "c1cncc(OC[C@@]23CCC[C@@H]2CN(C2CCOCC2)C3)c1", "INHIBITION": 3.99},
      {"compound": "CCC[C@H]1CN(S(=O)(=O)c2ccc(CC)s2)C[C@@H]1N", "INHIBITION": 75.8},
      {"compound": "Cc1ccc(N2CC[C@@H]3CN(Cc4cc[nH]n4)C[C@@H]3C2)nn1", "INHIBITION": -19.6},
      {"compound": "CN(CCOCC1CC1)C(=O)Nc1ccc(C#N)c(Cl)c1", "INHIBITION": -115},
      {"compound": "CN(C)[C@H]1CCCCN(C(=O)c2cccc(-c3cccc(F)c3)c2)C1", "INHIBITION": 73.3},
      {"compound": "CN1[C@@H](C(=O)NCC2CC2)C[C@@H]2CN(c3ncccn3)C[C@@H]21", "INHIBITION": 13.9},
      {"compound": "COCCNC(=O)[C@H]1CN2CCC1C[C@@H]2Cn1cc(C(C)(C)C)nn1", "note": "(stereo not given in full)", "INHIBITION": -65.8},
      {"compound": "COCCN1C[C@@H]2COC[C@@H](CC(=O)NCc3cccnc3)[C@@H]2C1", "INHIBITION": -108},
      {"compound": "CN(C)C[C@H]1C[C@@H]2CN(Cc3ccoc3)C[C@@H]2O1", "INHIBITION": 20.7},
      {"compound": "CN(CCO)C[C@@H]1CN(C2CCN(c3ccccc3Cl)CC2)C[C@@H]1CO", "INHIBITION": 79.5},
      {"compound": "CCCN1C[C@@H]2CC[C@H]1CN(C(=O)Cn1c(C)cc(C)nc1=O)C2", "INHIBITION": -79.2},
      {"compound": "CCn1ccnc1CN1CCNCC1C", "note": "(stereo not given)", "INHIBITION": -43.7},
      {"compound": "CC1CCC2(CC1)NC(=O)c1cc(Br)ccc1-n1nnnc12", "note": "(stereo not given)", "INHIBITION": -65.8},
      {"compound": "N#Cc1ccc(OC[C@]23COC[C@H]2CN(Cc2ccoc2)C3)nc1", "INHIBITION": -15.7},
      {"compound": "CCCc1nnc2sc(C3CCN(CC)CC3)nn12", "INHIBITION": -55.6},
      {"compound": "c1cnc(N2CCOCC3(CNCCO3)C2)nc1", "note": "(stereo not given)", "INHIBITION": -4.23},
      {"compound": "Cc1cnn(CCNCC(O)c2ccc(C(F)(F)F)cc2)c1", "note": "(stereo not given)", "INHIBITION": 72.6},
      {"compound": "Cc1noc(C)c1CN1CCOCC12CCN(c1nccs1)CC2", "INHIBITION": -91.6},
      {"compound": "CO[C@H]1CN(C(C)C)C[C@@H]1NC(=O)c1cc(-c2ccccc2O)n[nH]1", "INHIBITION": 90},
      {"compound": "Cc1cc(C(F)(F)F)cc(=O)n1CCn1cc(Cl)cn1", "INHIBITION": 18.5},
      {"compound": "Cc1noc([C@H]2C[C@H]3OCC[C@H]3N(Cc3ccncc3)C2)n1", "INHIBITION": -164},
      {"compound": "c1ccc(C(Cn2cnnc2)N2CCOCC2)nc1", "note": "(stereo not given)", "INHIBITION": -29.3},
      {"compound": "O=C1N(c2cncnc2)CCC12CCCN(Cc1ccccn1)C2", "note": "(stereo not given)", "INHIBITION": -36.2},
      {"compound": "Fc1cnc(N2CCO[C@H]3CN(CC4CCCC4)C[C@H]32)nc1", "INHIBITION": 25.4},
      {"compound": "CC(C)n1ccc2c(C(=O)NC3CN4CCC3CC4)cccc21", "note": "(stereo not given)", "INHIBITION": -67.1},
      {"compound": "CC[C@H](C)[C@@H](CO)NC(C)Cc1ccc(C)cc1", "note": "(stereo not given in full)", "INHIBITION": 31.8},
      {"compound": "Cc1noc(C)c1CN1C[C@@H]2OCCN(Cc3cnn(C)c3)[C@@H]2C1", "INHIBITION": -2.02},
      {"compound": "COc1cccc(CNC(CN2CCN(C)CC2)c2ccccc2)c1", "note": "(stereo not given)", "INHIBITION": 82},
      {"compound": "CC[C@H]1CN2CC[C@H]1C[C@@H]2CNCc1cccc(C#N)c1", "INHIBITION": 34.8},
      {"compound": "O=C(CN1C[C@@H]2CC[C@H]1CN(Cc1ccccn1)C2)Nc1ccccc1", "INHIBITION": 83.6},
      {"compound": "CN(C)C(=O)CN1CC[C@H]2[C@H]1CCN2c1ncccn1", "INHIBITION": -109},
      {"compound": "Cc1ccc(-n2cnnn2)cc1NCC(=O)Nc1ccccc1Cl", "INHIBITION": 79.3},
      {"compound": "CCCOc1ccc(C2SCC(=O)Nc3c2c(=O)[nH]n3C(C)C)cc1", "note": "(stereo not given)", "INHIBITION": -95},
      {"compound": "NC1(c2nc(C(F)(F)F)cc(=O)[nH]2)CCCCC1", "INHIBITION": 4.74},
      {"compound": "CCC(O)CN1CCN(C(=O)Cc2nc(-c3ccco3)oc2C)CC1", "note": "(stereo not given)", "INHIBITION": -62.9}
    ]}
  ]
}
